From publication PMC9911399, “Two distinct binding modes provide the RNA-binding protein RbFox with extraordinary sequence specificity” come the findings set out here.

T1: RBFOX1 RRM (Homo sapiens, UniProt Q9NWB1 109-208)
T1 sequence: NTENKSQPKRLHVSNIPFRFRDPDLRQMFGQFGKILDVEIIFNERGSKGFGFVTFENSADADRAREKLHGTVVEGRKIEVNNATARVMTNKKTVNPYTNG

B1: CCUAUCU (DNA:RNA)
RNA: GGGAGACCGGAAUUCAGAUUGUCCCCUAUCUUUAAAUCCCGUCGUAGCCACCA
DNA 1: CAATCTGAATTCCGGTCTCCC
DNA 2: TGGTGGCTACGACGGGATT
B2: UCGUAUU (DNA:RNA)
RNA: B1 RNA with C25U, U27G, A28U, U29A, C30U
DNA 1: CAATCTGAATTCCGGTCTCCC
DNA 2: TGGTGGCTACGACGGGATT
B3: AAACUUG (DNA:RNA)
RNA: B1 RNA with C25A, C26A, U27A, A28C, C30U, U31G
DNA 1: CAATCTGAATTCCGGTCTCCC
DNA 2: TGGTGGCTACGACGGGATT
B4: CUCACCC (DNA:RNA)
RNA: B1 RNA with C26U, U27C, U29C, U31C
DNA 1: CAATCTGAATTCCGGTCTCCC
DNA 2: TGGTGGCTACGACGGGATT
B5: AACGCAA (DNA:RNA)
RNA: GGGAGACCGGAAUUCAGAUUGUCCAACGCAAUUAAAUCCCGUCGUAGCCACCA
DNA 1: CAATCTGAATTCCGGTCTCCC
DNA 2: TGGTGGCTACGACGGGATT
B6: CCUCACG (DNA:RNA)
RNA: B1 RNA with A28C, U29A, U31G
DNA 1: CAATCTGAATTCCGGTCTCCC
DNA 2: TGGTGGCTACGACGGGATT
B7: CAAGGGU (DNA:RNA)
RNA: B5 RNA with A25C, C27A, C29G, A30G, A31U
DNA 1: CAATCTGAATTCCGGTCTCCC
DNA 2: TGGTGGCTACGACGGGATT
B8: UUGAGAG (DNA:RNA)
RNA: B5 RNA with A25U, A26U, C27G, G28A, C29G, A31G
DNA 1: CAATCTGAATTCCGGTCTCCC
DNA 2: TGGTGGCTACGACGGGATT
B9: UUGAUUG (DNA:RNA)
RNA: B1 RNA with C25U, C26U, U27G, C30U, U31G
DNA 1: CAATCTGAATTCCGGTCTCCC
DNA 2: TGGTGGCTACGACGGGATT
B10: UUGAGUG (DNA:RNA)
RNA: B1 RNA with C25U, C26U, U27G, U29G, C30U, U31G
DNA 1: CAATCTGAATTCCGGTCTCCC
DNA 2: TGGTGGCTACGACGGGATT
B11: UUGUUGA (DNA:RNA)
RNA: B5 RNA with A25U, A26U, C27G, G28U, C29U, A30G
DNA 1: CAATCTGAATTCCGGTCTCCC
DNA 2: TGGTGGCTACGACGGGATT
B12: UUGAUCC (DNA:RNA)
RNA: B1 RNA with C25U, C26U, U27G, U31C
DNA 1: CAATCTGAATTCCGGTCTCCC
DNA 2: TGGTGGCTACGACGGGATT
B13: UUGAUUC (DNA:RNA)
RNA: B1 RNA with C25U, C26U, U27G, C30U, U31C
DNA 1: CAATCTGAATTCCGGTCTCCC
DNA 2: TGGTGGCTACGACGGGATT
B14: UUUCAGA (DNA:RNA)
RNA: B5 RNA with A25U, A26U, C27U, G28C, C29A, A30G
DNA 1: CAATCTGAATTCCGGTCTCCC
DNA 2: TGGTGGCTACGACGGGATT
B15: UUGAUGA (DNA:RNA)
RNA: B1 RNA with C25U, C26U, U27G, C30G, U31A
DNA 1: CAATCTGAATTCCGGTCTCCC
DNA 2: TGGTGGCTACGACGGGATT
B16: UUUCUGA (DNA:RNA)
RNA: B1 RNA with C25U, C26U, A28C, C30G, U31A
DNA 1: CAATCTGAATTCCGGTCTCCC
DNA 2: TGGTGGCTACGACGGGATT
B17: UUGAGUC (DNA:RNA)
RNA: B1 RNA with C25U, C26U, U27G, U29G, C30U, U31C
DNA 1: CAATCTGAATTCCGGTCTCCC
DNA 2: TGGTGGCTACGACGGGATT
B18: UUCUGAA (DNA:RNA)
RNA: B5 RNA with A25U, A26U, G28U, C29G
DNA 1: CAATCTGAATTCCGGTCTCCC
DNA 2: TGGTGGCTACGACGGGATT
B19: UCCUUGA (DNA:RNA)
RNA: B5 RNA with A25U, A26C, G28U, C29U, A30G
DNA 1: CAATCTGAATTCCGGTCTCCC
DNA 2: TGGTGGCTACGACGGGATT

Residue numbers refer to the chain shown, from its start. In all, about 16,000 sequences were measured (“ka relative to ugcaugu”: median about 0.0091, highest 2% from about 0.032 on). Shown is part of a subset that was picked to be rich in the highest values.

The target of the test is T1, RBFOX1 RRM. Kind of test: EMSA; HiTS-Eq, 1 nM pool, 10 min; buffer printed only for the single-RNA assays: 10 mM Tris pH 7.5, 150 mM NaCl, 3.4 mM EDTA, 0.001% NP-40, 30 C. The settings on record: tags: His6 N-terminal (pET28a); label: 5' 32P. An outline of the steps:
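Purified RbFox RRM, wild type or mutant, was incubated for 10 min in 50 µL with 1 nM of a 5′-radiolabelled RNA pool carrying 7 randomized nucleotides, whose flanks were annealed to DNA oligonucleotides, over a series of increasing protein concentrations. Unbound RNA was resolved on 8% native PAGE, cut out, reverse-transcribed, barcoded by PCR and sequenced on an Illumina HiSeq 2500. Relative association constants were derived from changes in read counts for each RNA species versus the control reaction and normalised to the cognate motif.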
In general terms: A gel shift assay detects complexes by their altered migration in electrophoresis.
Take B1: the binding signal was 0.00242 KA relative to UGCAUGU.

On to B2, for which the binding signal was 0.00649 KA relative to UGCAUGU.

Take B3: the binding signal was 0.0047 KA relative to UGCAUGU.

Take B4: the binding signal was 0.00285 KA relative to UGCAUGU.

As to B5, the binding signal was 0.00455 KA relative to UGCAUGU.

As for B6, the binding signal was 0.00492 KA relative to UGCAUGU.

As for B7, the binding signal was 0.00279 KA relative to UGCAUGU.

Turning to B8, the binding signal is 0.0165 KA relative to UGCAUGU.

As to B9, the binding signal was 0.0356 KA relative to UGCAUGU.

Take B10: the binding signal is 0.0333 KA relative to UGCAUGU.

On to B11, for which the binding signal was 0.0329 KA relative to UGCAUGU.

Regarding B12, the binding signal was 0.0141 KA relative to UGCAUGU.

B13: the binding signal is 0.0169 KA relative to UGCAUGU.

Consider B14, for which the binding signal was 0.0123 KA relative to UGCAUGU.

B15: the binding signal was 0.0228 KA relative to UGCAUGU.

On to B16, for which the binding signal was 0.0328 KA relative to UGCAUGU.

Consider B17, for which the binding signal is 0.0173 KA relative to UGCAUGU.

For B18, the binding signal was 0.0233 KA relative to UGCAUGU.

In the case of B19, the binding signal was 0.0113 KA relative to UGCAUGU.
